# Measurements published in PubChem BioAssay AID1508601 (ICCB-Longwood Screening Facility, Harvard Medical School, 2020).
# Several values for one entry are separate records, joined by “and”; a condition that tells them apart may be missing. Identical values can stand only once. Hit rate of the full screen: of about 5,700 compounds, about 85 (1%) were called active. Rule as the data show it: active = p53-positive nuclei above about 36% (passing the limit was not always enough); inactive = the rest. Shown is part of a subset that was picked to be rich in actives. Where a structure was tested more than once in an assay, its records may differ in their call.
# Columns and labels:
# [1] = p53 stabilisation in HPV-positive human cells, imaging, p53-positive nuclei imaging, 24 h, 48 h (AID 1508601); conditions: 24/48 h
# [2] = biological target: Cellular tumor antigen p53 (Homo sapiens) (UniProt P04637); assay: as above; conditions: 24/48 h, stronger effect = higher value
# Sequence of Cellular tumor antigen p53 (Homo sapiens) (P04637 whole entry, looked up): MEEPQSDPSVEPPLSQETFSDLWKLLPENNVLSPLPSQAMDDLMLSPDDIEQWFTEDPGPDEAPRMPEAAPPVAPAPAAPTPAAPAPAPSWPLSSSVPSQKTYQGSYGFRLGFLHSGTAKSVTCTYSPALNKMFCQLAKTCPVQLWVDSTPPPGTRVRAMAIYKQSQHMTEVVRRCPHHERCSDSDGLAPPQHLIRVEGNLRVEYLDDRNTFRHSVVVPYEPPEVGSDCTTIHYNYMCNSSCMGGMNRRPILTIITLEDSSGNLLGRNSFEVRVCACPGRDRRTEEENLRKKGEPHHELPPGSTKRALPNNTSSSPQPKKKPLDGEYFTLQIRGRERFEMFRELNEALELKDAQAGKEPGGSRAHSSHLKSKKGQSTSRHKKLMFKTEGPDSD
# [3] = measured here: cell number at 24 h, Library stock concentration: 10 mM
# [4] = measured here: cell number at 24 h, concentration not given here
# [5] = measured here: cell number at 48 h, Library stock concentration: 10 mM
# [6] = measured here: cell number at 48 h, concentration not given here
# [7] = Library stock concentration: 10 mM
# [8] = measured here: p53 positive nuclei at 24 h, Library stock concentration: 10 mM
# [9] = measured here: p53 positive nuclei at 24 h, concentration not given here
# [10] = measured here: cell number at 24 h, Library stock concentration: 3.33 mM
# [11] = measured here: cell number at 48 h, Library stock concentration: 3.33 mM
# [12] = Library stock concentration: 3.33 mM
# [13] = measured here: p53 positive nuclei at 24 h, Library stock concentration: 3.33 mM
compound,measurement,setting,value
CC[n+]1c(-c2ccccc2)c2cc(N)ccc2c2ccc(N)cc21,"nuclei count, normalised","[1]; measured here: cell number at 24 h, Library stock concentration: 500 nM",102%
same,"nuclei count, normalised","[1]; measured here: cell number at 24 h, Library stock concentration: 1.5 uM",108%
same,"nuclei count, normalised","[1]; measured here: cell number at 24 h, Library stock concentration: 4.6 uM",106%
same,"nuclei count, normalised","[1]; measured here: cell number at 24 h, Library stock concentration: 13.7 uM",111%
same,"nuclei count, normalised","[1]; measured here: cell number at 24 h, Library stock concentration: 41 uM",111%
same,"nuclei count, normalised","[1]; measured here: cell number at 24 h, Library stock concentration: 123 uM",102%
same,"nuclei count, normalised","[1]; measured here: cell number at 24 h, Library stock concentration: 370 uM",117%
same,"nuclei count, normalised","[1]; measured here: cell number at 24 h, Library stock concentration: 1.111 mM",107%
same,"nuclei count, normalised","[1]; measured here: cell number at 24 h, Library stock concentration: 3.333 mM",105%
same,"nuclei count, normalised",[1]; [3],83.1%
same,"nuclei count, normalised",[1]; [4],104%
same,"nuclei count, normalised","[1]; measured here: cell number at 48 h, Library stock concentration: 500 nM",104%
same,"nuclei count, normalised","[1]; measured here: cell number at 48 h, Library stock concentration: 1.5 uM",109%
same,"nuclei count, normalised","[1]; measured here: cell number at 48 h, Library stock concentration: 4.6 uM",106%
same,"nuclei count, normalised","[1]; measured here: cell number at 48 h, Library stock concentration: 13.7 uM",109%
same,"nuclei count, normalised","[1]; measured here: cell number at 48 h, Library stock concentration: 41 uM",109%
same,"nuclei count, normalised","[1]; measured here: cell number at 48 h, Library stock concentration: 123 uM",99.5%
same,"nuclei count, normalised","[1]; measured here: cell number at 48 h, Library stock concentration: 370 uM",104%
same,"nuclei count, normalised","[1]; measured here: cell number at 48 h, Library stock concentration: 1.111 mM",99.7%
same,"nuclei count, normalised","[1]; measured here: cell number at 48 h, Library stock concentration: 3.333 mM",98.5%
same,"nuclei count, normalised",[1]; [5],75.3%
same,"nuclei count, normalised",[1]; [6],97.4%
same,"p53-positive nuclei, normalised",[2]; Library stock concentration: 500 nM,0.0282% (inactive)
same,"p53-positive nuclei, normalised",[2]; Library stock concentration: 1.5 uM,0.101% (inactive)
same,"p53-positive nuclei, normalised",[2]; Library stock concentration: 4.6 uM,-0.0128% (inactive)
same,"p53-positive nuclei, normalised",[2]; Library stock concentration: 13.7 uM,-0.0168% (inactive)
same,"p53-positive nuclei, normalised",[2]; Library stock concentration: 41 uM,0.329% (inactive)
same,"p53-positive nuclei, normalised",[2]; Library stock concentration: 123 uM,3.12% (inactive)
same,"p53-positive nuclei, normalised",[2]; Library stock concentration: 370 uM,7.73% (inactive)
same,"p53-positive nuclei, normalised",[2]; Library stock concentration: 1.111 mM,12.2% (inactive)
same,"p53-positive nuclei, normalised",[2]; Library stock concentration: 3.333 mM,19.5% (inactive)
same,"p53-positive nuclei, normalised",[2]; [7],103% (active)
same,"p53-positive nuclei, normalised",[2]; concentration not given here,34.3% (inactive)
same,"p53-positive nuclei, normalised","[2]; measured here: p53 positive nuclei at 24 h, Library stock concentration: 500 nM",0.0668%
same,"p53-positive nuclei, normalised","[2]; measured here: p53 positive nuclei at 24 h, Library stock concentration: 1.5 uM",0.166%
same,"p53-positive nuclei, normalised","[2]; measured here: p53 positive nuclei at 24 h, Library stock concentration: 4.6 uM",-0.00293%
same,"p53-positive nuclei, normalised","[2]; measured here: p53 positive nuclei at 24 h, Library stock concentration: 13.7 uM",-0.0711%
same,"p53-positive nuclei, normalised","[2]; measured here: p53 positive nuclei at 24 h, Library stock concentration: 41 uM",0.21%
same,"p53-positive nuclei, normalised","[2]; measured here: p53 positive nuclei at 24 h, Library stock concentration: 123 uM",1.53%
same,"p53-positive nuclei, normalised","[2]; measured here: p53 positive nuclei at 24 h, Library stock concentration: 370 uM",4.81%
same,"p53-positive nuclei, normalised","[2]; measured here: p53 positive nuclei at 24 h, Library stock concentration: 1.111 mM",11.9%
same,"p53-positive nuclei, normalised","[2]; measured here: p53 positive nuclei at 24 h, Library stock concentration: 3.333 mM",38.2%
same,"p53-positive nuclei, normalised",[2]; [8],127%
same,"p53-positive nuclei, normalised",[2]; [9],45.3%
CCCCC/C=C\C/C=C\C/C=C\C/C=C\CCCC(=O)N[C@H](C)COP(=O)(O)O,"nuclei count, normalised",[1]; [4],107%
same,"nuclei count, normalised",[1]; [6],103%
same,"p53-positive nuclei, normalised",[2]; concentration not given here,0.124% (inactive)
same,"p53-positive nuclei, normalised",[2]; [9],-0.0345%
N#CC(OC1OC(COC2OC(CO)C(O)C(O)C2O)C(O)C(O)C1O)c1ccccc1 (centres undefined),"nuclei count, normalised",[1]; [10],95.4%
same,"nuclei count, normalised",[1]; [11],89.1%
same,"p53-positive nuclei, normalised",[2]; [12],0.141% (inactive)
same,"p53-positive nuclei, normalised",[2]; [13],-0.0206%
Cc1ccc(-n2nccn2)c(C(=O)N2CCN(c3nc4cc(Cl)ccc4o3)CCC2C)c1 (centres undefined),"nuclei count, normalised",[1]; [10],71.4%
same,"nuclei count, normalised",[1]; [11],76.4%
same,"p53-positive nuclei, normalised",[2]; [12],0.0905% (inactive)
same,"p53-positive nuclei, normalised",[2]; [13],-0.163%
c1cc(N2CCNCC2)c2cnccc2c1,"nuclei count, normalised",[1]; [4],95.9%
same,"nuclei count, normalised",[1]; [6],98.3%
same,"p53-positive nuclei, normalised",[2]; concentration not given here,-0.118% (inactive)
same,"p53-positive nuclei, normalised",[2]; [9],-0.041%
CN(C)C(=S)SSC(=S)N(C)C,"nuclei count, normalised",[1]; [4],35.4%
same,"nuclei count, normalised",[1]; [6],24.2%
same,"p53-positive nuclei, normalised",[2]; concentration not given here,90.3% (active)
same,"p53-positive nuclei, normalised",[2]; [9],108%
Cc1sc2c(c1C)C(c1ccc(Cl)cc1)=NC(CC(N)=O)c1nnc(C)n1-2 (centres undefined),"nuclei count, normalised","[1]; measured here: cell number at 24 h, Library stock concentration: 46 uM",103%
same,"nuclei count, normalised","[1]; measured here: cell number at 24 h, Library stock concentration: 278 uM",99.7%
same,"nuclei count, normalised","[1]; measured here: cell number at 24 h, Library stock concentration: 1.67 mM",85.4%
same,"nuclei count, normalised",[1]; [10],123%
same,"nuclei count, normalised",[1]; [3],90.1%
same,"nuclei count, normalised","[1]; measured here: cell number at 48 h, Library stock concentration: 46 uM",106%
same,"nuclei count, normalised","[1]; measured here: cell number at 48 h, Library stock concentration: 278 uM",102%
same,"nuclei count, normalised","[1]; measured here: cell number at 48 h, Library stock concentration: 1.67 mM",87.7%
same,"nuclei count, normalised",[1]; [11],122%
same,"nuclei count, normalised",[1]; [5],84.3%
same,"p53-positive nuclei, normalised",[2]; Library stock concentration: 46 uM,-0.111% (inactive)
same,"p53-positive nuclei, normalised",[2]; Library stock concentration: 278 uM,0.158% (inactive)
same,"p53-positive nuclei, normalised",[2]; Library stock concentration: 1.67 mM,12.8% (inactive)
same,"p53-positive nuclei, normalised",[2]; [12],3.31% (inactive)
same,"p53-positive nuclei, normalised",[2]; [7],25.8% (inactive)
same,"p53-positive nuclei, normalised","[2]; measured here: p53 positive nuclei at 24 h, Library stock concentration: 46 uM",-0.0163%
same,"p53-positive nuclei, normalised","[2]; measured here: p53 positive nuclei at 24 h, Library stock concentration: 278 uM",0.11%
same,"p53-positive nuclei, normalised","[2]; measured here: p53 positive nuclei at 24 h, Library stock concentration: 1.67 mM",27%
same,"p53-positive nuclei, normalised",[2]; [13],12.7%
same,"p53-positive nuclei, normalised",[2]; [8],46.3%
Cc1sc2c(c1C)C(c1ccc(Cl)cc1)=NC(CC(=O)OC(C)(C)C)c1nnc(C)n1-2 (centres undefined),"nuclei count, normalised","[1]; measured here: cell number at 24 h, Library stock concentration: 80 uM",101% and 128% and 116%
same,"nuclei count, normalised","[1]; measured here: cell number at 24 h, Library stock concentration: 400 uM",109% and 128% and 117%
same,"nuclei count, normalised","[1]; measured here: cell number at 24 h, Library stock concentration: 2 mM",107% and 132% and 120%
same,"nuclei count, normalised",[1]; [10],128%
same,"nuclei count, normalised",[1]; [3],99.7% and 123% and 119%
same,"nuclei count, normalised","[1]; measured here: cell number at 48 h, Library stock concentration: 80 uM",95.3% and 134% and 114%
same,"nuclei count, normalised","[1]; measured here: cell number at 48 h, Library stock concentration: 400 uM",97.6% and 128% and 112%
same,"nuclei count, normalised","[1]; measured here: cell number at 48 h, Library stock concentration: 2 mM",109% and 132% and 118%
same,"nuclei count, normalised",[1]; [11],124%
same,"nuclei count, normalised",[1]; [5],99.9% and 124% and 117%
same,"p53-positive nuclei, normalised",[2]; Library stock concentration: 80 uM,0.233% (inactive) and -0.29% (inactive) and -0.79% (inactive)
same,"p53-positive nuclei, normalised",[2]; Library stock concentration: 400 uM,-0.238% (inactive) and -0.0882% (inactive) and -0.721% (inactive)
same,"p53-positive nuclei, normalised",[2]; Library stock concentration: 2 mM,3.93% (inactive) and 0.629% (inactive) and -0.825% (inactive)
same,"p53-positive nuclei, normalised",[2]; [12],7.2% (inactive)
same,"p53-positive nuclei, normalised",[2]; [7],26.8% (active) and 8.08% (inactive) and -0.599% (inactive)
same,"p53-positive nuclei, normalised","[2]; measured here: p53 positive nuclei at 24 h, Library stock concentration: 80 uM",0.0692% and 0.858% and -0.21%
same,"p53-positive nuclei, normalised","[2]; measured here: p53 positive nuclei at 24 h, Library stock concentration: 400 uM",0.159% and 1.07% and -0.0728%
same,"p53-positive nuclei, normalised","[2]; measured here: p53 positive nuclei at 24 h, Library stock concentration: 2 mM",12.9% and 4.45% and -0.21%
same,"p53-positive nuclei, normalised",[2]; [13],15.6%
same,"p53-positive nuclei, normalised",[2]; [8],54.1% and 21.9% and 0.0629%
